According to PMC7862700, “An all-to-all approach to the identification of sequence-specific readers for epigenetic DNA modifications on cytosine”:

How the values were obtained:
Test in all cases: DAPPL (digital affinity profiling via proximity ligation, sequencing); 10 mM Tris-HCl pH 7.5, 50 mM NaCl, 1 mM DTT, 4% glycerol, room temperature, 30 min; GST-TFs on glutathione beads, 16-mer random dsDNA library, 0.1% formaldehyde crosslink after washing; high values mean tight binding
Conditions in all cases: protein: recombinant; tags: N-terminal GST; dsDNA, one strand shown
SPI1 = SPI1 (Homo sapiens, UniProt P17947 1-270)
How it was run: (§1)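 The binding signal reported is, for every hexamer, its read frequency for a factor over its read frequency for the tag-only sample. Reads came from pools of yeast-expressed, GST-fused human transcription factors on glutathione beads, barcoded with DNA and mixed with that sample, which were incubated with 200 nmole of a random double-stranded 16-mer DNA library in Tris/NaCl/DTT/glycerol buffer at room temperature for 30 min. After washing, the pools were crosslinked with 0.1% formaldehyde, proximity-ligated with BsaI/T4 ligase for 1 h at 37 °C, PCR-amplified and sequenced on an Illumina NextSeq500.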

ETV3L = target: T1, ETV3L (Homo sapiens, UniProt Q6ZN32 1-361)
T1 sequence: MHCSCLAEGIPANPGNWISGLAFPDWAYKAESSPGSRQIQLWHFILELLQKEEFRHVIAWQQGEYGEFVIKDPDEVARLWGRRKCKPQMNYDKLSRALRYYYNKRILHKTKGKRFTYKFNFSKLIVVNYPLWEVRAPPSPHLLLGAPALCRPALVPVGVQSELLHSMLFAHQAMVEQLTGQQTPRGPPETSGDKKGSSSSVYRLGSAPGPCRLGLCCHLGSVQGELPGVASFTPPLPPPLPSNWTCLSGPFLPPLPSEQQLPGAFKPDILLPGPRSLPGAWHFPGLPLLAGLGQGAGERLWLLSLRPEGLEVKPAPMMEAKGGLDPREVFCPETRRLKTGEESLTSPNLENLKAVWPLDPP
How it was run: as §1

ETS2 = target: T2, ETS2 (Homo sapiens, UniProt P15036 1-469)
T2 sequence: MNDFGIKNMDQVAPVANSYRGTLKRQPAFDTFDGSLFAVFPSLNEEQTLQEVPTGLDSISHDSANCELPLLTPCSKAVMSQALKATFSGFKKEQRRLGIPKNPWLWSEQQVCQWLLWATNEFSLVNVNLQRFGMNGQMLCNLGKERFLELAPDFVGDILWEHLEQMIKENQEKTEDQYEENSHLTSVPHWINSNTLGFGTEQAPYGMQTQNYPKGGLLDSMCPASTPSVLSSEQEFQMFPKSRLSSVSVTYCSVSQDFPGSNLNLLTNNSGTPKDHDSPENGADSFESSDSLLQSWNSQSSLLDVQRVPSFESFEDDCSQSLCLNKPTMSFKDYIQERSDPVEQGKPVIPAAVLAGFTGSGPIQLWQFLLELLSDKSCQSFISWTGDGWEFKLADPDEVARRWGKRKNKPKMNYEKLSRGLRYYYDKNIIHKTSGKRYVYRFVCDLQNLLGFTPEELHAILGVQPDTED
How it was run: as §1

ERF = target: T3, ERF (Homo sapiens, UniProt P50548 1-548)
T3 sequence: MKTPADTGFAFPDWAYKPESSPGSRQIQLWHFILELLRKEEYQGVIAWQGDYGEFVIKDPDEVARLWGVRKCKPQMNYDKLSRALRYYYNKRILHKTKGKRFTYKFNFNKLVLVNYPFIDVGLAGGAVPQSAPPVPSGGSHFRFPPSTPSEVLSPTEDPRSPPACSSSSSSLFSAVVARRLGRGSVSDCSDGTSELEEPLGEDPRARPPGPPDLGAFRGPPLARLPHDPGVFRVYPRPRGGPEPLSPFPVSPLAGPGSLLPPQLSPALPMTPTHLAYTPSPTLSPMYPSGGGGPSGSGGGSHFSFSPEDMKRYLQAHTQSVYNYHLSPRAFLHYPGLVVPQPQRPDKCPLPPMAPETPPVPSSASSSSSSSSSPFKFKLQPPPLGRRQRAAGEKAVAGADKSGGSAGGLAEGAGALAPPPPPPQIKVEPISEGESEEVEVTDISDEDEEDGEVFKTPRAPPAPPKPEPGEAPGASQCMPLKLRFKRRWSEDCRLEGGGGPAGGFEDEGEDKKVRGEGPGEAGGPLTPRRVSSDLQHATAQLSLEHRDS
How it was run: as §1

SPDEF = target: T4, SPDEF (Homo sapiens, UniProt O95238 1-335)
T4 sequence: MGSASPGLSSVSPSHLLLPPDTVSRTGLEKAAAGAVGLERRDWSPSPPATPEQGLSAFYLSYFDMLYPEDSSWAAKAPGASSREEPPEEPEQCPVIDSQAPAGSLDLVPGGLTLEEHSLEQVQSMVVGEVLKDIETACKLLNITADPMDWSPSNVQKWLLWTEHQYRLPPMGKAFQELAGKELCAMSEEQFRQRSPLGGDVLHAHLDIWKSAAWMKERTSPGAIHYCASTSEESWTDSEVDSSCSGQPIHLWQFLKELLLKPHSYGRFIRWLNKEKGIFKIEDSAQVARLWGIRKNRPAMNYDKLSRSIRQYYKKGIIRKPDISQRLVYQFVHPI
How it was run: as §1

EHF = target: T5, EHF (Homo sapiens, UniProt Q9NZC4 1-300)
T5 sequence: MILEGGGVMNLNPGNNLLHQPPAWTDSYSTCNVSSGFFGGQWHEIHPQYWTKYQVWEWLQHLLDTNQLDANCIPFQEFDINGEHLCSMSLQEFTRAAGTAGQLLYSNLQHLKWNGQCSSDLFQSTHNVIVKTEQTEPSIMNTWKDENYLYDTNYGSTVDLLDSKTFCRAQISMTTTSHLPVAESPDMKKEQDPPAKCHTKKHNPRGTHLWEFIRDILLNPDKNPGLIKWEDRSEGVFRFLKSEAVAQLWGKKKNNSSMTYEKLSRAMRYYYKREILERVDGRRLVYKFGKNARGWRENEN
How it was run: as §1

ERG = target: T6, ERG (Homo sapiens, UniProt P11308 1-479)
T6 sequence: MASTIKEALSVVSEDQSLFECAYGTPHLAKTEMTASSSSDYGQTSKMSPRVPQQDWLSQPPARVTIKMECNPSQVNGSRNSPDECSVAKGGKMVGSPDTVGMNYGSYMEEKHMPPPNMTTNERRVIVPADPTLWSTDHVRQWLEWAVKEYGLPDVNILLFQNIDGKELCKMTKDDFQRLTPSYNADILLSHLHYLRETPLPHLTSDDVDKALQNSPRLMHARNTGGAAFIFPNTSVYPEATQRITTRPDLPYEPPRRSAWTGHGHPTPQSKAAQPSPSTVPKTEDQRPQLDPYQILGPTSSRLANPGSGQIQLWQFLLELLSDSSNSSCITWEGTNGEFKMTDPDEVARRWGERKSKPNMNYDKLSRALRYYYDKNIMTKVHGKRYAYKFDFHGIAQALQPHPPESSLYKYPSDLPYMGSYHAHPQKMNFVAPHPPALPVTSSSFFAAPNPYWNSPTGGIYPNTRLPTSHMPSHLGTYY
How it was run: as §1

SPIB = SPIB (Homo sapiens, UniProt Q01892 1-262)
Sequence of SPIB (Q01892 whole entry): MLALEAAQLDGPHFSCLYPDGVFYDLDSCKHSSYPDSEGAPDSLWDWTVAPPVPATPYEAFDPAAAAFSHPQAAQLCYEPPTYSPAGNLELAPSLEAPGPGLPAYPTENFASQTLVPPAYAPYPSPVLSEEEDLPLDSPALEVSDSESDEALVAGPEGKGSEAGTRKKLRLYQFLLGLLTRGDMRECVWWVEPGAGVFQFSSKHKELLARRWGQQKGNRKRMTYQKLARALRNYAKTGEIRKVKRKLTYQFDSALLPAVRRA
How it was run: as §1

ELK3 = target: T7, ELK3 (Homo sapiens, UniProt P41970 1-407)
T7 sequence: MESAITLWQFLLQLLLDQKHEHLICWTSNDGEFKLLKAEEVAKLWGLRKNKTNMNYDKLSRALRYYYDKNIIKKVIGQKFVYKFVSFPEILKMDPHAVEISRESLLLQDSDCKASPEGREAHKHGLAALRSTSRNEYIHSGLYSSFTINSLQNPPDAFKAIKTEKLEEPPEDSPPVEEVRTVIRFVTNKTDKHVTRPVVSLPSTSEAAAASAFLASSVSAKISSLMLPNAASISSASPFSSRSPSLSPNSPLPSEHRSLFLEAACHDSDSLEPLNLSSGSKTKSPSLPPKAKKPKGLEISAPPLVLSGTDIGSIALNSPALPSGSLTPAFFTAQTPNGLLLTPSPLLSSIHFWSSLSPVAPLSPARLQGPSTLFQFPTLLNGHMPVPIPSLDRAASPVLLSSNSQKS
How it was run: as §1

ETV7 = target: T8, ETV7 (Homo sapiens, UniProt Q9Y603 1-341)
T8 sequence: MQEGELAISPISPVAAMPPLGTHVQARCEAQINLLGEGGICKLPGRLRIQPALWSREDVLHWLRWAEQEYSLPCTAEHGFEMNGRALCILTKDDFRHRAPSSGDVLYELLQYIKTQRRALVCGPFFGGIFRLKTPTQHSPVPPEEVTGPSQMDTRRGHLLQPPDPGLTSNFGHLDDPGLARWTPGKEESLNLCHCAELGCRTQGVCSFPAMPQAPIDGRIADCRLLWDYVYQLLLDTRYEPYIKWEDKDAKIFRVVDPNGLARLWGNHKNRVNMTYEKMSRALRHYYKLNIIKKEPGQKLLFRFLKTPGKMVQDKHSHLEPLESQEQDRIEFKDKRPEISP
How it was run: as §1

ETV6 = ETV6 (Homo sapiens, UniProt P41212 1-452)
Sequence of ETV6 (P41212 whole entry): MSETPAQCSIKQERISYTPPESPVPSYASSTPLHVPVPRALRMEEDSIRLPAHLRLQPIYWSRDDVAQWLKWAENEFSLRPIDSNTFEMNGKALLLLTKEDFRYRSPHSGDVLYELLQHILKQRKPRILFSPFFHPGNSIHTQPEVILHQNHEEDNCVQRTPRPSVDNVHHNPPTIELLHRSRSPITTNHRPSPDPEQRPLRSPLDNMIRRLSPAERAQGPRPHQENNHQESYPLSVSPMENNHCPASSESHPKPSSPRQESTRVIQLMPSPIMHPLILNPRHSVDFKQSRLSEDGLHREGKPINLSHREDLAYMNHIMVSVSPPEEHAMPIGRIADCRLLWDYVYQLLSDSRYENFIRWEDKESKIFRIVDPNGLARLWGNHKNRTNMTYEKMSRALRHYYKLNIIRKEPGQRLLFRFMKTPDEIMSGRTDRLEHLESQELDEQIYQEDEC
How it was run: as §1

ETV1 = ETV1 (Homo sapiens, UniProt P50549 1-477)
Sequence of ETV1 (P50549 whole entry): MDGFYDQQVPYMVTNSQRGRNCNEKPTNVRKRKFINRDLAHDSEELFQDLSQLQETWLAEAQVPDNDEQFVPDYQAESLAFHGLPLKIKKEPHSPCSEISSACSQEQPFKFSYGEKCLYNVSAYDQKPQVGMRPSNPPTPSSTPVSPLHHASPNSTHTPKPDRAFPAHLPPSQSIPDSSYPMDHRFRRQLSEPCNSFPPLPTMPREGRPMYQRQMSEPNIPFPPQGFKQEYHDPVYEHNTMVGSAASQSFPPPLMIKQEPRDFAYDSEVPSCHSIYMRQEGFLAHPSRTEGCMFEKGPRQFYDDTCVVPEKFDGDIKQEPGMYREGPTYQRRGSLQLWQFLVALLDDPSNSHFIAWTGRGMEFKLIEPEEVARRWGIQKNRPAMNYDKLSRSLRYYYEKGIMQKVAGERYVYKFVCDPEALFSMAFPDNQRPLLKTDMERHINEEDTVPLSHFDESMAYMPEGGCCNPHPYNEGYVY
How it was run: as §1

ETV3 = target: T9, ETV3 (Homo sapiens, UniProt P41162-2 1-143)
T9 sequence: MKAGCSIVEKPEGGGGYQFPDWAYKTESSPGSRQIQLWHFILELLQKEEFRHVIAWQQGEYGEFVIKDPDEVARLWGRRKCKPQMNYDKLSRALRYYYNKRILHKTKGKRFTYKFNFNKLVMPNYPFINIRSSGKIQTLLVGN
How it was run: as §1

GABPA = target: T10, GABPA (Homo sapiens, UniProt Q06546 1-454)
T10 sequence: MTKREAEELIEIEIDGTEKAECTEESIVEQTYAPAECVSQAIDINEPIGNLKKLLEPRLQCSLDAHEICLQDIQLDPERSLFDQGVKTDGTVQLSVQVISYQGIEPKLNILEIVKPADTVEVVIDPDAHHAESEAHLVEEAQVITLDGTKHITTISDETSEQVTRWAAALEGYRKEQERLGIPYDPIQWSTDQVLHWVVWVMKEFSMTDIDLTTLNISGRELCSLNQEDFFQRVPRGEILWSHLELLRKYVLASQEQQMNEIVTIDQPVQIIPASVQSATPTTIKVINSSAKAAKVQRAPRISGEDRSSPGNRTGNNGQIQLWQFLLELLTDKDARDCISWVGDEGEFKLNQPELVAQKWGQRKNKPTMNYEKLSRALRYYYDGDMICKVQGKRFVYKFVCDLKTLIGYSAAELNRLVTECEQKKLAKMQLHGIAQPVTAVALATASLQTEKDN
How it was run: as §1

## AGTTCA
SPI1
  binding signal: 1.01 fold enrichment (6-mer frequency, TF over GST control)
ETV3L
  binding signal: 1.04 fold enrichment (6-mer frequency, TF over GST control)
ETS2
  binding signal: 1 fold enrichment (6-mer frequency, TF over GST control)

## ATAGAG
ERF
  binding signal: 1.01 fold enrichment (6-mer frequency, TF over GST control)

## TGTAGT
SPDEF
  binding signal: 1.03 fold enrichment (6-mer frequency, TF over GST control)

## GGGTCC
SPDEF
  binding signal: 1 fold enrichment (6-mer frequency, TF over GST control)

## GCTGTC
EHF
  binding signal: 1 fold enrichment (6-mer frequency, TF over GST control)
ERF
  binding signal: 1.03 fold enrichment (6-mer frequency, TF over GST control)

## AAGACA
ERG
  binding signal: 1 fold enrichment (6-mer frequency, TF over GST control)
SPIB
  binding signal: 1.02 fold enrichment (6-mer frequency, TF over GST control)
ELK3
  binding signal: 1.01 fold enrichment (6-mer frequency, TF over GST control)
ERF
  binding signal: 1.07 fold enrichment (6-mer frequency, TF over GST control)
ETV3L
  binding signal: 1.01 fold enrichment (6-mer frequency, TF over GST control)
ETS2
  binding signal: 1.01 fold enrichment (6-mer frequency, TF over GST control)
ETV7
  binding signal: 1.04 fold enrichment (6-mer frequency, TF over GST control)

## GCGCTA
ELK3
  binding signal: 1.13 fold enrichment (6-mer frequency, TF over GST control)
ERF
  binding signal: 1.05 fold enrichment (6-mer frequency, TF over GST control)
ETV6
  binding signal: 1 fold enrichment (6-mer frequency, TF over GST control)

## AAGGGG
SPI1
  binding signal: 1.36 fold enrichment (6-mer frequency, TF over GST control)
ELK3
  binding signal: 1.05 fold enrichment (6-mer frequency, TF over GST control)
ETV1
  binding signal: 1.07 fold enrichment (6-mer frequency, TF over GST control)

## GACGAA
ERF
  binding signal: 1.01 fold enrichment (6-mer frequency, TF over GST control)

## GAACAG
ERG
  binding signal: 1.02 fold enrichment (6-mer frequency, TF over GST control)
EHF
  binding signal: 1.03 fold enrichment (6-mer frequency, TF over GST control)
SPIB
  binding signal: 1.03 fold enrichment (6-mer frequency, TF over GST control)
ETV7
  binding signal: 1 fold enrichment (6-mer frequency, TF over GST control)
ETV3
  binding signal: 1.05 fold enrichment (6-mer frequency, TF over GST control)

## AGCGCA
ETV3L
  binding signal: 1.01 fold enrichment (6-mer frequency, TF over GST control)

## GCAACG
GABPA
  binding signal: 1.03 fold enrichment (6-mer frequency, TF over GST control)
ERG
  binding signal: 1 fold enrichment (6-mer frequency, TF over GST control)
ERF
  binding signal: 1.01 fold enrichment (6-mer frequency, TF over GST control)

## AGCACC
ERF
  binding signal: 1.03 fold enrichment (6-mer frequency, TF over GST control)
ETV3L
  binding signal: 1.04 fold enrichment (6-mer frequency, TF over GST control)

## CGGAAT
SPDEF
  binding signal: 1 fold enrichment (6-mer frequency, TF over GST control)
ETV3
  binding signal: 1.02 fold enrichment (6-mer frequency, TF over GST control)
ETV6
  binding signal: 1.01 fold enrichment (6-mer frequency, TF over GST control)

## GGGAAG
ETV6
  binding signal: 1.04 fold enrichment (6-mer frequency, TF over GST control)
